The source of these data is PubChem BioAssay AID1035475 (Broad Institute, 2014).

Molecules are shown by their SMILES. Measured potencies and affinities stand elsewhere. Results filed as inconclusive are left out. The source made the active and inactive calls.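 How the source made its calls: active means fluorescent signal drops by 40% or more, counted as a hit; inconclusive means no clear call, values can overlap the other calls; inactive means the rest, including any activity in the opposite direction.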

The experiment is described as follows: blockers of FN fibrillogenesis by fibroblasts – AH1F cells, Alexa488-FN fluorescence, cherry-picks, dose response (AID 1035475).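 Further: AH1F fibroblasts incorporating labeled fibronectin into their extracellular matrix.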

Regarding `C=C1C(=O)O[C@@H]2C[C@@H](C)[C@@H]3C=CC(=O)[C@@]3(C)[C@@H](O)[C@H]12`, the call was inactive.
